# From the supplement of paper PMC3334620
# Whole data set: some 33,000 sequences, median “E-score (-0.5 to 0.5)” near -0.01, cut for the highest 2% near 0.26. What follows is part of a selection rich in the highest values, with near analogues and random picks from the rest.
# Biological target: Ste12 (UniProt P13574)
# Experiment: PBM E-score (8-mer binding enrichment) (E-score (-0.5 to 0.5)); higher = stronger / more preferred TF binding
# Details: protein concentration: 200 nM; construct: GST-DNA-binding domain
# Method: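 Universal 'all 10-mer' protein binding microarrays (Agilent AMADID 015681) probed with GST-tagged S. cerevisiae TFs (full-length or DBD) made by in vitro transcription/translation (PURExpress), about 100-200 nM. Bound TF was detected with fluorescent anti-GST. Each ungapped 8-mer (which stands for itself and its reverse complement) is scored by the PBM enrichment score (E-score), a modified Wilcoxon-Mann-Whitney statistic from -0.5 to +0.5, computed with the Universal PBM Analysis Suite. Scale: above 0.35 generally sequence-specific binding.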
# Sequence of UniProt P13574 (P13574 whole entry): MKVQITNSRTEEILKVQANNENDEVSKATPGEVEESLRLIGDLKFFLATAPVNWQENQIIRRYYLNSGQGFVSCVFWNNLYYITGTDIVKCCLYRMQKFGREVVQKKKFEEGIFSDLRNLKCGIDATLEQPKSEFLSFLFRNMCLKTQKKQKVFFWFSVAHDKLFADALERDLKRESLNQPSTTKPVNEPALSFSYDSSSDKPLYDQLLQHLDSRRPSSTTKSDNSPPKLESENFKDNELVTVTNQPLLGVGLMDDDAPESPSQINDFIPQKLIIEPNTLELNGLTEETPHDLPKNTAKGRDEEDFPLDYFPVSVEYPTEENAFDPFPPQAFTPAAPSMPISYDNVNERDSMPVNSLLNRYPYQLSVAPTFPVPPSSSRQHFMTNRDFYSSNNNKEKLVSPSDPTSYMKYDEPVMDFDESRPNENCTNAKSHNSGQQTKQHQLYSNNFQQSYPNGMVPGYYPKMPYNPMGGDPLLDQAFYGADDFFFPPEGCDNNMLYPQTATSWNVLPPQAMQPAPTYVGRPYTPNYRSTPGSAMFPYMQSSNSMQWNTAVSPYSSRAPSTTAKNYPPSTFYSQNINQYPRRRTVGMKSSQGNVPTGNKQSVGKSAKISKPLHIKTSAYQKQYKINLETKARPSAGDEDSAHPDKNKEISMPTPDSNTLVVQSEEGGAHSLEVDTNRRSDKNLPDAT
row,Sequence,PBM E-score
1,ATCTCAAG,0.0665
2,AAACTTTA,0.294
3,TTCTGCAA,0.182
4,CCTTTCAG,-0.115
5,CTTGTTGC,0.00409
6,AACTTTGC,-0.0155
7,ACAGTGCC,-0.0356
8,GAGGGCCA,0.0172
9,CTCTAGAG,-0.162
10,CTCTTATA,0.267
11,ACTCTGAA,0.177
12,CTAGAATA,0.171
13,GTCCGGGA,0.0647
14,TGGTGCAA,-0.18
15,CGTTAAAA,-0.00084
16,CTGTTTGA,0.308
17,ACCCAGAT,0.0125
18,TCTTGAAA,0.308
19,AGAGTCTC,-0.00303
20,AGCGCAAG,-0.0674
21,ATGTATCG,0.0479
22,CGTTTGAA,0.265
23,CAACCTGC,0.0657
24,GGAAAAGA,0.05
25,ACTAGGTC,-0.114

row,Sequence,PBM E-score
1,GGAAACAA,0.13
2,ACAAAACC,0.171
3,GGCAATGA,-0.192
4,AGAGTAGA,-0.0237
5,CCCGCGGG,0.0996
6,TACTGATA,0.198
7,GACGTCAC,-0.136
8,CTTTTACA,0.269
9,ATCAAGCA,0.0192
10,GTATCAAC,0.122
11,AGACCACG,-0.255
12,GGAGGGCA,0.0377
13,CAATACAG,-0.115
14,AGCAGTGA,-0.0211
15,CCTCGCAA,0.18
16,CCCCCACC,-0.207
17,AAACGGAT,0.265
18,CACTTCGC,0.0953
19,AGCGCGGC,0.0144
20,ACCAGTTC,0.0206
21,GCATGCCC,0.105
22,TCATTAAA,0.324
23,ACAAAATC,0.291
24,GCGAAGAC,-0.141
25,GATTTCAC,0.111

row,Sequence,PBM E-score
1,CATAAAAC,0.28
2,GAGGTTAA,0.0122
3,CATGTAAA,0.027
4,GAAATTGA,0.12
5,ATACGATC,0.157
6,CTTTCGGA,0.0344
7,CGTATACA,0.306
8,AATAAACC,0.269
9,GCCCACCC,0.344
10,AGTATATA,0.295
11,ATTTGAAG,0.0968
12,GAATCTGA,-0.0846
13,CTGAAATA,0.202
14,AGTGACAG,-0.057
15,CTCACTAC,0.00581
16,AATGGGGG,-0.187
17,AAGAAGAA,0.123
18,ACAAGAAA,0.28
19,CAACCATC,0.109
20,GAACAAAC,0.181
21,AAAATGAA,0.27
22,CCGAATTC,-0.00494
23,ATAAATAA,0.266
24,CTGTGAAA,0.322
25,CCGAAACA,0.376

row,Sequence,PBM E-score
1,AGCAGTAG,-0.168
2,CCCGCGCC,0.168
3,CCGCCTTA,0.0555
4,AGTTTCCA,0.212
5,CGGAGAAG,-0.00086
6,ATGATACA,0.294
7,CACTGGAA,-0.101
8,CATGTTGC,-0.0677
9,ATGAATGG,0.33
10,TACAACTA,0.268
11,CGAGACAA,0.0198
12,AATATCAG,0.0475
13,GCATCTAC,0.0977
14,CACATTAA,0.0442
15,ACCATAAG,-0.16
16,CAGACTTC,-0.0901
17,ATAACGAA,0.0476
18,GCCCCACA,0.101
19,AAAAAGCC,0.229
20,ATTAAGGG,0.0581
21,CGCGGGTA,0.0349
22,AATCGACA,0.248
23,CCCAGACC,-0.0973
24,CCTGAAAC,0.487
25,TATTTGCA,0.0371

row,Sequence,PBM E-score
1,ACACCATG,-0.108
2,ATCAAAAG,0.0655
3,ATTGGGCG,-0.00653
4,ATGAAACC,0.457
5,GAGCTGGC,-0.0837
6,CTTCTGCC,-0.122
7,GTGTGAGA,0.0959
8,CGCTAACC,-0.0284
9,AAAAAATA,0.267
10,AGAAACAT,0.32
11,CTCGACTA,0.0414
12,ACATAAAA,0.17
13,GCAATCAA,0.0398
14,ATATATAA,0.273
15,CGTAGCAA,0.00941
16,CGTAGAAA,-0.0538
17,AATTAGTC,0.218
18,GCCACAGC,-0.299
19,GGGATAAC,-0.0162
20,ATTTCAGA,0.00371
21,ACGTTTAG,-0.156
22,GGCCCGCC,0.0329
23,CAAAAATC,0.123
24,ATGTTACC,0.175
25,TCGTTGCA,-0.0015

row,Sequence,PBM E-score
1,CCCCTCCC,0.365
2,AACCATCT,0.0768
3,GGGTAAAA,0.295
4,TATCAAAA,0.302
5,ATTTTTAA,0.28
6,AGACATAA,0.101
7,GAATTTCA,-0.0538
8,AAATAATC,0.171
9,CAAAACGG,0.302
10,AGTAGGAG,-0.119
11,CAAATAAA,0.1
12,CCCGTAAG,-0.0733
13,CTTAATAC,0.207
14,GAACAACC,0.00021
15,AACTTTTA,0.228
16,ATTGTAGC,0.0213
17,GTGAAACA,0.48
18,AGATAAAA,0.245
19,AAAACATA,0.208
20,AATGAATT,0.133
21,AACTGAAA,0.422
22,AACCCGCC,0.0991
23,AAAATAAT,0.293
24,CCCAGCGA,-0.0316
25,GGCCCCAA,-0.177

row,Sequence,PBM E-score
1,CATTTCAG,0.0948
2,AGAATATA,0.0722
3,CCCGCCGG,0.158
4,AAAATATC,0.147
5,CGTTTTAA,0.319
6,CAAACTTA,0.276
7,CTTAATAA,0.232
8,GCAAACAA,0.146
9,AGATTAAT,0.0881
10,ATCCGATC,0.162
11,CGCTGAGC,-0.154
12,GAGCTTGA,-0.176
13,GCCCCACC,0.266
14,CCGCCTCC,-0.123
15,CTTTAAAG,-0.0155
16,CGTTTTCA,0.132
17,CAAACAGA,0.12
18,ACAAGAAT,0.137
19,AAGTGCAA,-0.0141
20,GGTGTGAA,0.19
21,ATATTAAA,0.29
22,GTGTTCGA,0.0597
23,ACATCTTC,0.261
24,CTATTTTA,0.232
25,ATTTCGAA,0.253

row,Sequence,PBM E-score
1,GAATGAAA,0.322
2,ATATTTCA,0.139
3,CAACCTAA,0.0543
4,CACCACTC,-0.164
5,ATTCGAAA,0.286
6,GCGCTTCC,-0.0472
7,CACTTAAC,-0.121
8,CTTGCGAC,-0.128
9,TAGTTTAA,0.171
10,CAACAGAC,-0.018
11,ACAGTTGC,-0.0387
12,CAATTTAG,0.118
13,ATATTTAA,0.347
14,CTTGAAAG,-0.0999
15,AAACGCTA,0.112
16,CTGACTAA,-0.00263
17,GCCAGCTA,-0.192
18,CTGATCAG,-0.0327
19,AGATGGCT,-0.0505
20,GAGTTTGC,0.0562
21,AACGATTC,-0.0106
22,AGGGAGGA,-0.192
23,ATTTTGTG,0.281
24,GGTGACAA,0.0614
25,AATGTAAT,0.187

row,Sequence,PBM E-score
1,GCTTAAAC,-0.0138
2,AAAAACCC,0.0736
3,CTATATAC,0.162
4,AAACTAGT,0.123
5,CGTTTCTC,0.0338
6,CTCTCAAA,0.0271
7,CGGGTTTA,0.304
8,ACGGGAGC,-0.111
9,GCCAAAGA,-0.0779
10,TTAAAAAA,0.294
11,AAATTGAA,0.185
12,ACAGCCAG,-0.178
13,AATGTTAG,-0.00616
14,CTAGTTGA,0.175
15,AACATTTC,0.0303
16,CCGAATAG,-0.0705
17,AAGGGAGT,-0.232
18,ATGTTTTC,0.172
19,ATTCCACA,0.268
20,AAGTCGGC,-0.16
21,CAGCTCCC,-0.254
22,ATATTAGA,0.0159
23,CAGACATA,0.0544
24,GAATGATA,0.309
25,TGATACAA,0.339

row,Sequence,PBM E-score
1,AAAACATG,0.324
2,AATCAGAG,0.0937
3,CTGGGGTA,-0.145
4,AGTCCCAC,-0.133
5,AGAAGCAA,0.153
6,ATAATATG,0.248
7,ATCATTAG,0.0954
8,GCCCTCCC,0.115
9,CAATACCC,-0.00702
10,TTGTAAAA,0.315
11,CGCTGGCA,0.00792
12,ATGAGTTA,-0.0873
13,GACTTAGA,-0.272
14,AGGTTTCA,0.451
15,CAGGCGGG,0.0689
16,ATTTTTAG,0.175
17,ATAAAGAC,-0.0448
18,CGATAAAA,0.171
19,AAGAAAAA,0.158
20,AAAAAAGG,0.244
21,TAACGCGA,0.0877
22,CTTACAAA,0.143
23,AAGCCCCG,0.0304
24,GAAAGAAA,0.297
25,GACAGAAA,0.168

row,Sequence,PBM E-score
1,AGTTTCAA,0.307
2,GAACGGTA,-0.17
3,GTTTCAGA,0.484
4,ACTTAGAT,-0.0771
5,AAAGAATC,0.136
6,GCATTTTA,0.165
7,CTGGTCGC,0.0843
8,AATATCAA,0.283
9,ATACACAG,-0.054
10,AACAACCG,0.0778
11,CCTCGTTA,0.049
12,AGTGAAAT,0.0994
13,GTTTGACA,0.0294
14,TATTAACA,0.164
15,CTTTCGAA,0.0433
16,ACGCTCTC,-0.122
17,AAAATAAA,0.286
18,AGGAAACA,0.19
19,AAATTCTA,0.0535
20,AAATTTTA,0.132
21,GGGTGGAC,-0.226
22,TGCATACA,-0.139
23,CATGAAAC,0.484
24,CGGGTTTC,0.323
25,GTGGAGGA,-0.0464

row,Sequence,PBM E-score
1,GCGACCTA,-0.062
2,GCCACGAC,0.0374
3,TATATTAA,0.22
4,ACTGGTCT,-0.117
5,GCCACCCC,-0.0121
6,GAAACATC,0.355
7,ACTATTGG,-0.0275
8,GGTTTTCA,0.311
9,ATTGCCCC,0.0929
10,GGACTAGA,-0.124
11,ATCTGAAT,0.0272
12,CCAAAATA,0.21
13,GCCGCCCA,0.0226
14,CAATATAG,0.117
15,CCACTGAC,-0.126
16,ATATTGAT,0.248
17,AATTAGGA,0.145
18,CCGCCCGG,-0.0452
19,ATAGTCAT,-0.141
20,TACAAATA,0.218
21,TAAGGCAA,0.0326
22,GGCAATAC,0.0406
23,AAAGTCGC,0.282
24,CCATGCCC,-0.0778
25,AGTTTTGA,0.148

row,Sequence,PBM E-score
1,CCCACCCA,0.269
2,ATAAATTA,0.255
3,GCAAAGCC,-0.185
4,CCTCCCCA,0.329
5,ATTCAAAG,0.145
6,TCGTTTCA,0.467
7,AGTGAAAC,0.394
8,ATAATTTG,0.212
9,CAGGGCCC,-0.148
10,ACATGAAC,0.0476
11,TCAAAAGA,0.202
12,CCTTTCAA,-0.0319
13,CGTGTAAG,-0.0021
14,ATTCGTAA,0.166
15,CAACATAA,0.189
16,CACTGAAG,-0.03
17,GTCCAAAA,0.123
18,TAAAAGCA,0.172
19,CATGAAAG,-0.00226
20,CGAAAAAG,0.212
21,GCTTTTAA,-0.0048
22,ATCTCGAC,0.0726
23,AGAAAAGC,0.127
24,CAACTGTA,-0.0454
25,CTTGTTTA,0.0423

row,Sequence,PBM E-score
1,AAGCAATA,0.0028
2,ACACATCC,-0.0267
3,AGCTGAAC,-0.288
4,AACAGAGT,0.173
5,AGGGTGGA,-0.218
6,AAACGTGA,0.312
7,AGAACATC,-0.0976
8,CAGCGTCG,-0.0332
9,ATAACAGA,0.115
10,CAAAATTG,0.0598
11,ACTCTCCG,-0.0208
12,GTTCAAAA,0.107
13,CAAACTAA,0.265
14,GCCTCTAC,-0.239
15,CCATTTTC,0.0892
16,AGTTTCTC,-0.0852
17,GGTTTACA,-0.0303
18,ATAAATGA,0.189
19,CATTTCAA,0.214
